We go through twelve compounds from PubChem BioAssay (NCATS).

A short description of experiment [1]: qHTS assay for small molecule antagonists of peroxisome proliferator-activated receptor delta signaling (AID 588535; active means well fitted inhibition curve with a large enough effect in the signal ratio, with a control signal flat, not every such curve was filed as active; the % refers to the signal ratio;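 on max response: cells co-treated with a PPAR-delta agonist as stimulator during compound exposure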). The settings on record: HEK293T PPARd-UAS-bla, beta-lactamase FRET ratio, 18 h; 460 nm channel. In outline:
(§1)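 Beta-lactamase reporter read-out (405 nm excitation, 460/530 nm emission) after CCF4 loading for 2 hrs at RT. HEK293T PPAR-delta-UAS-bla cells, 2% charcoal/dextran FBS, compounds for 18 hrs at 37 C. Hill fit gave IC50 and efficacy.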
(In qHTS, concentration-response curves come from the screen itself.)

In experiment [2] the target is Peroxisome proliferator-activated receptor delta (Homo sapiens) (UniProt Q03181). The experiment is described as above. The settings on record: HEK293T PPARd-UAS-bla, beta-lactamase FRET ratio, 18 h; series mostly up to 76.7 µM. In outline: as §1
Chain of Peroxisome proliferator-activated receptor delta (Homo sapiens) (Q03181 whole entry, looked up): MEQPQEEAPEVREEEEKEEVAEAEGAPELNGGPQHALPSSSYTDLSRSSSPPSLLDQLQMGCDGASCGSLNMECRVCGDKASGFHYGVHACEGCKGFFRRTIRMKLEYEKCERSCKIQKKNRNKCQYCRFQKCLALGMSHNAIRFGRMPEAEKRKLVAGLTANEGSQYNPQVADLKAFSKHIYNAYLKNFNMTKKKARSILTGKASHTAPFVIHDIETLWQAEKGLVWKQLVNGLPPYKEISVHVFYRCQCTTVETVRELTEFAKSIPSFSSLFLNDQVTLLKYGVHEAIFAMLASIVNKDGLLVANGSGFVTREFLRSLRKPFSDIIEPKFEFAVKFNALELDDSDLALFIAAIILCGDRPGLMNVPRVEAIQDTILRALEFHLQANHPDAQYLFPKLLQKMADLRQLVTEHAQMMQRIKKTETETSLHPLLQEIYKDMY
A short description of experiment [3]: qHTS assay for small molecule agonists of retinoid X receptor alpha signaling (AID 588544). The settings on record: HEK293T RXRa-UAS-bla, beta-lactamase reporter, 18 h; 530 nm emission.
Experiment [4] deals with Thyroid hormone receptor beta (Homo sapiens) (UniProt P10828). The experiment in a line: qHTS assay for small molecule antagonists of thyroid hormone receptor beta signaling (AID 588547; active means well fitted inhibition curve with a large enough effect in the signal ratio, with a control signal flat, not every such curve was filed as active; the % refers to the signal ratio;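 further: cells stimulated with 0.4 nM T3 agonist during compound exposure; on the % scale 0 is the no-effect control and ±100 the full control effect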). The settings on record: TR-UAS-bla HEK293, beta-lactamase ratio, antagonist mode, 18 h. In outline: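 TR-UAS-bla GripTite HEK293 cells in 2% charcoal/dextran FBS medium; compounds 0.59 nM to 92 uM with T3 at 0.4nM final, 18 h at 37 C. Beta-lactamase read by CCF4 fluorescence (460/530 nm); Hill fits gave IC50 and efficacy.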
Chain of Thyroid hormone receptor beta (Homo sapiens) (P10828 whole entry, looked up): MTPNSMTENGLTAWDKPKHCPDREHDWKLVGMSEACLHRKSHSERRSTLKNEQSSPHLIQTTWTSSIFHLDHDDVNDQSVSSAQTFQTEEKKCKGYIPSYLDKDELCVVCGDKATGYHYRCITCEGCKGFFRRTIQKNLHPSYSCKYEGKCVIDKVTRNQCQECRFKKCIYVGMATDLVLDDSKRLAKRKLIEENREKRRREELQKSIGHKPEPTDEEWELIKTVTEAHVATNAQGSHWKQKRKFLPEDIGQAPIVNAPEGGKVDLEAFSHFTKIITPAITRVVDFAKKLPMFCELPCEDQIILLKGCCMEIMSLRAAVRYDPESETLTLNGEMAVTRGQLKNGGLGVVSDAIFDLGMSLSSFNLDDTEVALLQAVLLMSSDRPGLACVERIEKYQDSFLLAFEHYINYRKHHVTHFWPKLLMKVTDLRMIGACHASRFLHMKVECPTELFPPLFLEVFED

Experiment [5] has as its target Nuclear receptor subfamily 1 group I member 2 (Rattus norvegicus) (UniProt Q9R1A7). The experiment is described as follows: qHTS assay for small molecule activators of the rat pregnane X receptor (rPXR) signaling pathway (AID 651751; call rule not given here; further: 0% is about no effect). The settings on record: rPXR reporter cells, luciferase (One-Glo), 24 h.
Experiment [6] is described as follows: qHTS assay for small molecule antagonists of the retinoid-related orphan receptor gamma (ROR-gamma) signaling pathway - cell viability counter screen (AID 720652; active means well fitted curve in the direction sought with a large enough effect in the repeat runs; an effect the other way counts as inactive or inconclusive;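 further: CHO reporter cells with doxycycline-induced ROR-gamma expression; compound exposure lasted 16 hr before ATP read; on the % scale 0 is the no-effect control and ±100 the full control effect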). The settings on record: RORgamma reporter cell line viability counter screen; series mostly up to 92.2 µM. The essentials: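 CHO RORE-LUC/TET-ROR line, 1,000 cells/well, 37 C 5% CO2 5 hr; cpd or DMSO + doxycycline induction, 16 hr. CellTiter-Glo, 30 min RT, luminescence = ATP content.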

For experiment [7], the target named is Peroxisome proliferator-activated receptor gamma (Homo sapiens) (UniProt P37231). The experiment is described as follows: qHTS assay for small molecule agonists of peroxisome proliferator-activated receptor gamma signaling (AID 588536; active means well fitted curve in the direction sought with a large enough effect in the signal ratio, with a control signal flat, not every such curve was filed as active; the % refers to the signal ratio;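 further: 0% = DMSO basal wells and 100% = rosiglitazone at 2 µM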). The settings on record: HEK293 PPARg-UAS-bla, beta-lactamase ratio, 16 h; series mostly up to 76.7 µM. The essentials: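 Cells were plated and held 6–6.5 h at 37 C, then compounds were added as a titration series. After a further 16 h, CCF4 dye was loaded for 2 h at room temperature and emission at 460/530 nm recorded.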
Chain of Peroxisome proliferator-activated receptor gamma (Homo sapiens) (P37231 whole entry, looked up): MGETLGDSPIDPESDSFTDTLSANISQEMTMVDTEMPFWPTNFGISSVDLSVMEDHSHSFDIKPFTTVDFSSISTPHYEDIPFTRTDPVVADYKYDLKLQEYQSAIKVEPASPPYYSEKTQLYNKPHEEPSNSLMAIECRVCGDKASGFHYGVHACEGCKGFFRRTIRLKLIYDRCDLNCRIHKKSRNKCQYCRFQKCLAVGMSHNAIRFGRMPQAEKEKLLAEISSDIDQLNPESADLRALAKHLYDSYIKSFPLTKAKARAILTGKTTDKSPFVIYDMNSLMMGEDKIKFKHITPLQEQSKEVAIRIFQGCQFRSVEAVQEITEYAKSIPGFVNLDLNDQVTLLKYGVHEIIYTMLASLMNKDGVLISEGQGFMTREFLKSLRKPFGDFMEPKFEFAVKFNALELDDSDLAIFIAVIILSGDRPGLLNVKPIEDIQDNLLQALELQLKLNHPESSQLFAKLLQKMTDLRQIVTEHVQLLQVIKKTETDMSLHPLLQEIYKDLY

For experiment [8] the target is unchanged. The experiment in a line: qHTS assay for small molecule antagonists of peroxisome proliferator-activated receptor gamma signaling (AID 588537; active means well fitted inhibition curve with a large enough effect in the signal ratio, with a control signal flat, not every such curve was filed as active; the % refers to the signal ratio;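 further: reporter cells co-stimulated with 50 nM rosiglitazone agonist during compound treatment; % of control where 0% means no effect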). The settings on record: HEK293 PPARg-UAS-bla, beta-lactamase ratio, antagonist mode; series mostly up to 76.8 µM. The essentials: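 Read-out: CCF4 fluorescence (ex 405, em 460/530 nm) after 2 h at RT. Cells were HEK293 carrying a UAS-bla reporter and treated 16 h at 37 C with compound plus rosiglitazone (50 nM final). Normalized to rosiglitazone and DMSO.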

The nature of experiment [9]: qHTS assay for small molecule antagonists of retinoid X receptor alpha signaling (AID 588546; active means well fitted inhibition curve with a large enough effect in the signal ratio, with a control signal flat, not every such curve was filed as active; the % refers to the signal ratio; further: potency means the concentration at half of the fitted maximal effect;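 on max response: cells stimulated with 9-cis-retinoic acid as agonist; on the % scale 0 is the no-effect control and ±100 the full control effect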). The settings on record: HEK293T RXRa-UAS-bla, beta-lactamase ratio, antagonist mode; measured here: W530 green channel, cytotoxicity proxy. The essentials:
(§2)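 Beta-lactamase reporter inhibition, read as CCF4 fluorescence ratio (ex 405, em 460/530 nm) after 2 h at RT. HEK293T UAS-bla cells, 2500/well, were stimulated with 9-cis-RA at 500 or 100 nM final alongside test compound for 18 h at 37 C.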

For experiment [10], the target named is Retinoic acid receptor RXR-alpha (Homo sapiens) (UniProt P19793). The experiment is described as above. The settings on record: HEK293T RXRa-UAS-bla, beta-lactamase ratio, antagonist mode. The essentials: as §2
Chain of Retinoic acid receptor RXR-alpha (Homo sapiens) (P19793 whole entry, looked up): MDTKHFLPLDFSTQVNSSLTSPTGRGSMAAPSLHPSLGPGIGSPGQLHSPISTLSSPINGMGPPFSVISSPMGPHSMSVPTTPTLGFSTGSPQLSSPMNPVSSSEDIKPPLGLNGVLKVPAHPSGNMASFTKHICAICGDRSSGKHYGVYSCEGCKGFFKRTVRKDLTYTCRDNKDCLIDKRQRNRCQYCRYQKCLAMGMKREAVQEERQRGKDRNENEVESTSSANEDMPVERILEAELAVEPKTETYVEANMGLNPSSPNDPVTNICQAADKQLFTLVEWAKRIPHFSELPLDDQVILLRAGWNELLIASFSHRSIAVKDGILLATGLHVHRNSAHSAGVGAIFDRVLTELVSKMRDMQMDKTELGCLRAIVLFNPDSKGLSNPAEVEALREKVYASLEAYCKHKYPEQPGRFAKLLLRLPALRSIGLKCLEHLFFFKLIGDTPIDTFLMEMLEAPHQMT
A short description of experiment [11]: qHTS assay for small molecule activators of the human pregnane X receptor (PXR) signaling pathway (AID 720659; call rule not given here; further: 0% is about no effect). The settings on record: DPX-2 HepG2 CYP3A4-luciferase, 24 h; series mostly up to 92.3 µM.
The nature of experiment [12]: qHTS assay for cell viability of the p53RE-bla HCT-116 cell line (AID 743292). Further: nearly all actives have a fitted effect of over 55% in size. Further: potency means the concentration at half of the fitted maximal effect. The settings on record: p53RE-bla HCT-116 viability, ATP luminescence, 16 h; series mostly up to 95 µM. In outline:
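ATP-based luminescence, 16 h compound exposure at 37 C, p53RE-bla HCT-116 cells at 4,000/well.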

In experiment [13] the target is Luciferin 4-monooxygenase (Photinus pyralis) (UniProt P08659). The experiment is described as follows: Biochemical firefly luciferase enzyme assay for NPC (AID 624030).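 Further: purified P. pyralis luciferase at 10 nM with luciferin and ATP substrate; 0% = DMSO and -100% = full luciferase inhibition by PTC124 control; nearly all actives have a fitted effect of over 70% in size.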 The settings on record: purified P. pyralis luciferase, luminescence, 5 min; series mostly up to 58.6 µM. In outline:
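Purified P. pyralis luciferase at 10 nM in 50 mM Tris Acetate (final), luminescence read within 5 minutes of enzyme addition to compounds. Activity normalised to PTC124 versus DMSO; concentration-response curves classed by r2, magnitude and activity.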

Experiment [14] can be described thus: S16 Schwann cell PMP22 intronic element firefly luciferase assay (AID 624032).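 Further: plate controls were DMSO for no effect and PTC124 positive control mean for full effect; nearly all actives have a fitted effect of over 30% in size.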 The settings on record: S16 rat Schwann cells, PMP22 element FLuc, 24 h; series mostly up to 57.5 µM. In outline:
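Rat S16 Schwann cells stably carrying firefly luciferase driven by a PMP22 intronic element, in 10% FBS, treated 24 h at 37 C. ONE-Glo luminescence normalized to PTC124 control and DMSO (0%); curves classed by r2, magnitude and activity.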

Molecules are shown by their SMILES. “And” between values parts separate entries of the source, which are not always exact repeats. Equal entries are not always repeated. Records with an inconclusive call do not appear. The source made the active and inactive calls. Unless noted, the call rests on the fitted dose curve; in most records, active means well fitted curve in the direction sought with a large enough effect; inconclusive means small, poorly fitted or top-dose-only effect, or another doubt; inactive means no such curve, though single readings can be large; an effect the other way counts as inactive or inconclusive.

Chain of Nuclear receptor subfamily 1 group I member 2 (Rattus norvegicus) (Q9R1A7 whole entry, looked up): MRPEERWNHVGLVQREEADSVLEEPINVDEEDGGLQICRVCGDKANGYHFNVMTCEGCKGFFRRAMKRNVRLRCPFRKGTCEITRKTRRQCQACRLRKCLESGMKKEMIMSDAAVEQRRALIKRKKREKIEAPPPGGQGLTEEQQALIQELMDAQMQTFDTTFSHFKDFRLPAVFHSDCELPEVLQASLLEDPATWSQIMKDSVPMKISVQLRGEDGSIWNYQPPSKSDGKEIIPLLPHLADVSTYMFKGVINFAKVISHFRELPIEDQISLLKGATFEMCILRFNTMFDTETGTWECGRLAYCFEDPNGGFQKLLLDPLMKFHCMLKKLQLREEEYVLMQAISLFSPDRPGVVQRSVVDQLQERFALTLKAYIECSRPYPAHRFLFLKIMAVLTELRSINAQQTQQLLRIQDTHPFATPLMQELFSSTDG
Chain of Luciferin 4-monooxygenase (Photinus pyralis) (P08659 whole entry, looked up): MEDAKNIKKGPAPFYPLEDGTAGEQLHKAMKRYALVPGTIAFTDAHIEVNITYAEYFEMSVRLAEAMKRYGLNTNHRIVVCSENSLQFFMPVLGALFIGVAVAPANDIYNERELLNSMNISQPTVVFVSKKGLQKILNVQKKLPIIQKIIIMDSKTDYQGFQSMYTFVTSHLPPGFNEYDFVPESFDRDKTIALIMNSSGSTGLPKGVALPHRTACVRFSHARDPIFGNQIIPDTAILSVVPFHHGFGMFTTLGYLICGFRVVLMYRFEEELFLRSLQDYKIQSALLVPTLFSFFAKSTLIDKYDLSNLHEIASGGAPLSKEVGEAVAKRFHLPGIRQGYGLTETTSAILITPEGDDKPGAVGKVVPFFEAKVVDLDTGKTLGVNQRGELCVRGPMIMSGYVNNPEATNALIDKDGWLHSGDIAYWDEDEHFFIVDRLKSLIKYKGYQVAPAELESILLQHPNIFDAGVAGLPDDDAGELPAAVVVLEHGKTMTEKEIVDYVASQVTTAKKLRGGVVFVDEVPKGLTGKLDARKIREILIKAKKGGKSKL

Regarding `CCOP(=O)(OCC)Oc1ccc([N+](=O)[O-])cc1`, the max response in [1] is -45.6%; in experiment [3] it was -4.35%; in [5], 3.26% (inactive). Also, the Potency entry in experiment [2] was “inactive”. For the same compound, the activity change % (negative = inhibition) in experiment [4] is -16.8% (inactive).
On to `c1ccccc1`, for which the max response in experiment [1] was -9.22% and -21.5% and 24.9%. Also, the Potency entry in experiment [2] and in [6] was “inactive” each time.
Regarding `CCOC(=O)C(C)Oc1ccc(Oc2nc3ccc(Cl)cc3o2)cc1` (stereo not given), the Potency result in experiment [7] was “inactive”.
With `Cc1ccc(-c2c(Cl)nc(C#N)n2S(=O)(=O)N(C)C)cc1`, the Potency result in [7] is “inactive”.
Take `CCCCNC(=O)OCC#CI`: the Potency result in [8] is “inactive”. The figures for the max response in [9] and in [10] were 2.86% and -22.6% (inactive), respectively. In addition, the compound was called inactive in [11].
Regarding `Nc1cccc(C(F)(F)F)c1`, the Potency entry in experiment [8] was “inactive”.
With `COc1ccccc1[N+](=O)[O-]`, in experiment [3], the max response came to 2.69%.
As to `CN(c1c(Br)cc(Br)cc1Br)c1c([N+](=O)[O-])cc([N+](=O)[O-])cc1C(F)(F)F`, the values for the max response in experiment [9] and in experiment [5] were -24% and -14.1% (inactive), respectively. Moreover, the results for the Potency in experiment [10] and in experiment [12] were 8.91 µM (active) and 7.08 µM (active), respectively.
With `CCCCC(CC)COC(=O)CCCCC(=O)OCC(CC)CCCC` (stereo not given), the activity change % (negative = inhibition) in [4] is 4.91% (inactive).
Regarding `ClC(Cl)Cl`, in experiment [13], the Potency result was “inactive”.
Take `CN(C)CCCCCCN(C)C`: the Potency result in experiment [14] is “inactive”.
As to `[Cu+2].[O-]c1cccc2cccnc12.[O-]c1cccc2cccnc12`, the Potency entry in experiment [12] was “inactive”. In experiment [11], the compound was called inactive.
